FLuc counter: qHTS profiling assay for firefly luciferase inhibitor/activator using purifed enzyme and Km concentrations of substrates (counterscreen for miR-21 project); purified FLuc, Km substrates, luminescence inhibition; Potency, µM (doses to about 57.5 µM), for inactives: at the highest dose activity change, negative = inhibition, actives largely listed as inhibitors; hit rate 6.9% among 360,000; AID 588342, 2011;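 further: plate controls were vehicle for no effect and reference inhibitor for full effect; nearly all actives have a fitted effect of over 55% in size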
Target sequence (P08659 whole entry, looked up): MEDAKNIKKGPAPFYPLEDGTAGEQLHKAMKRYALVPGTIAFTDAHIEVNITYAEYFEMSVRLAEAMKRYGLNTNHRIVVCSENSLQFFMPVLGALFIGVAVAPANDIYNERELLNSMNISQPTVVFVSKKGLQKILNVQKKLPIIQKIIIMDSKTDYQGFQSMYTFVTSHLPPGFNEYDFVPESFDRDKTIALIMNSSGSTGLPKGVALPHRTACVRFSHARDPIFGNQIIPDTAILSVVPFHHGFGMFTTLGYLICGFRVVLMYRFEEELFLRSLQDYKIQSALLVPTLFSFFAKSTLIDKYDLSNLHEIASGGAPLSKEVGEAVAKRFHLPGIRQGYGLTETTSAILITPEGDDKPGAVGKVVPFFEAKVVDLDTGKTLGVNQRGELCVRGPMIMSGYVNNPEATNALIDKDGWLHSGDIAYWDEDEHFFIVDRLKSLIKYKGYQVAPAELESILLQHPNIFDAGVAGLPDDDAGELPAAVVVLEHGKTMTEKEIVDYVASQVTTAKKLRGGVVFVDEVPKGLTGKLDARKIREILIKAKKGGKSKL
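Biochemical qHTS of compounds, final roughly 60 µM downward over six points, against 10 nM purified firefly luciferase using Km concentrations of substrates (10 uM D-luciferin, 10 uM ATP) in Tris acetate pH 7.5 buffer; luminescence output.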
Luc counter: Counterscreen for Luciferase (Kinase-Glo TM) Inhibition; Luciferin 4-monooxygenase (Photuris pensylvanica), Q27757; Kinase-Glo luciferase, ATP luminescence, 8 min; Potency, µM (series often up to 38.3 µM), for inactives: top-dose activity change, negative = inhibition, hits mostly inhibitors; hit rate 0.28% among 200,000; further: on the % scale 0 is the no-effect control and ±100 the full control effect; nearly all actives have a fitted effect of over 60% in size
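Compound is pinned into ATP-containing buffer (10 uM ATP, imidazole pH 7.2, 7 mM MgCl2). Kinase-Glo luciferase reagent is then added. Light output is recorded following an 8-min room-temperature incubation.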
SMN2 splice enh: qHTS Assay for Enhancers of SMN2 Splice Variant Expression; HEK293 SMN2-luciferase splicing reporter, luminescence, 30-36 h; Potency, µM (titrated, usually from 46.1 µM), without a hit: at the top dose activity change, positive = activation, hits mostly activators; hit rate 2.8% among 210,000; AID 1458, 2008; further: % of control where 0% means no effect; nearly all actives have a fitted effect of over 55% in size
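HEK293 cells carry an SMN2 […]–luciferase reporter in which exon 7 inclusion puts luciferase in frame. Cells were plated 10-12 h before compound addition, then incubated 30-36 h at 37C. ONE-Glo luminescence was read; sodium butyrate at 4.5 mM final served as control.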
Rab9 prom act: qHTS Assay for Rab9 Promoter Activators. hit rate 2.8% among 320,000. Huh7 Rab9 promoter-luciferase reporter, luminescence, 24 h. AID 485297, 2010. Potency, µM (series often up to 9.22 µM), for inactives: at the top dose activation, negative = inhibition, hits mostly activators; further: % of control where 0% means no effect; nearly all actives have a fitted effect of over 60% in size
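Using Huh7 cells stably transfected with Rab9 promoter–luciferase, compounds were incubated 24 h at 37 °C, 5% CO2; luciferase luminescence was read 10 min after reagent addition.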
NPC1 promoter act: qHTS Assay for NPC1 Promoter Activators; hit rate 2.4% among 320,000; Potency, µM (doses to about 9.22 µM), for inactives: at the highest dose activation, usual class: activators; Huh7 NPC1 promoter luciferase reporter, 24 h; further: % of control where 0% means no effect; nearly all actives have a fitted effect of over 60% in size
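NPC1 promoter–luciferase Huh7 cells; 24 h compound; luminescence.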
ELG1 genotox: qHTS screen for small molecules that induce genotoxicity in human embryonic kidney (HEK293T) cells expressing luciferase-tagged ELG1. HEK293T ELG1-luciferase reporter, luminescence, 16 h. AID 504466, 2011. Potency, µM (highest dose often 46 µM), inactives show at the top dose activity change, positive = activation, actives largely listed as activators. hit rate 1.3% among 330,000; further: % of control where 0% means no effect; nearly all actives have a fitted effect of over 60% in size
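16 hr compound incubation (37 °C, 5% CO2) of HEK293T cells carrying luciferase-tagged ELG1; luciferase then measured by ONE-Glo luminescence after 30 min at RT.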
The depositor's hits bear a star; ? = inconclusive; / = not tested or not shown. Rows were chosen to be rich in hits. Some 7.5% of all compounds tested hit in one or more screens of this group. The call rests on the fitted dose curve; in most records, active means well fitted curve in the direction sought with a large enough effect; inconclusive means small, poorly fitted or top-dose-only effect, or another doubt; inactive means no such curve, though single readings can be large; an effect the other way counts as inactive or inconclusive. Potency means the concentration at half of the fitted maximal effect.

SMILES	FLuc counter	Luc counter	SMN2 splice enh	Rab9 prom act	NPC1 promoter act	ELG1 genotox
CCn1c(NC(=O)c2cccc(Cn3cc(Cl)cn3)c2)nc2ccccc21	1%	0%	-52%	-2%	7%	0%
CC(=O)Nc1cccc(NC(=O)C(=O)Nc2ccc3c(c2)N(C(=O)C2CC2)CCC3)c1	9.5µM*	/	/	?	28%	0%
Clc1nccnc1N/N=C/c1ccc(Br)cc1	9.5µM*	/	/	2µM*	2µM*	?
CCCCN(C(=O)NC(=O)Nc1ccc(C)cn1)S(C)(=O)=O	4%	/	/	-2%	3%	0%
COCCNC(=O)CSc1nnc2[nH]c(=O)cc(C)n12	-1%	/	/	/	/	/
Clc1ccc(-c2nc(-c3ccccn3)no2)cc1Cl	0.95µM*	10µM*	2.5µM*	0.56µM*	0.32µM*	?
COC(=O)C(C)Oc1cc(OC(C)C(=O)OC)c2c(C)c(Cl)c(=O)oc2c1 (stereo not drawn)	8%	0%	8%	-4%	0%	2%
CCNC(=O)Nc1ccc(OC)cc1OC	-1%	-3%	-7%	-4%	0%	1%
CCOC(=S)SCc1cn2ccc(C)cc2n1	24µM*	-3%	-31%	0%	-4%	0%
Cc1cc(/C=C2\SC(=O)N(C)C2=O)c(C)n1-c1ccc(S(N)(=O)=O)cc1	-18%	/	/	16%	10%	0%
O=C(NCCCNC(=O)c1ccccc1F)c1ccco1	1%	/	/	-1%	-5%	1%
Cc1sc2c(c1C)C(=O)NC(c1cccc(O)c1)N2 (stereo not drawn)	15µM*	1%	?	8%	0%	3%
O=C(OCc1cccc([N+](=O)[O-])c1)c1ccc2ccccc2n1	27µM*	1%	12%	-3%	-29%	3%
Cc1ccc2nc(NCc3ccccc3)[nH]c2c1	9.5µM*	13%	8.9µM*	?	22%	11µM*
O=C(N/N=C/c1ccc2c(c1)OCO2)c1ccc(NC(=O)c2ccccc2Cl)cc1	?	/	/	10%	-5%	-20%
CCc1ccc(NC(=O)/C(C#N)=C/c2cn(CC(=O)O)c3ccccc23)cc1	?	4%	4%	2%	0%	0%
O=S(=O)(Cc1noc(-c2ccccc2Cl)n1)c1ccccn1	11µM*	/	/	1.4µM*	1.6µM*	?
O=C(CSc1nncn1-c1ccccc1)Nc1ccc(F)cc1F	0%	/	/	-2%	0%	0%
CCCC(=O)Nc1cccc(NC(=O)c2ccc3c(c2)OCCO3)c1	9.5µM*	-19%	13µM*	19%	23%	?
Cc1ccc(NC(=O)N2CCc3ccccc3C2)cc1C	8.5µM*	/	/	3.2µM*	2.8µM*	?
CCc1ccc(NS(=O)(=O)c2ccc(C)c(C(=O)N3CCOCC3)c2)cc1	0%	/	/	-6%	-3%	4%
O=C(c1ccco1)N1CCN(c2nc(-c3ccc(F)cc3)cs2)CC1	24µM*	-3%	/	10%	-2%	-4%
CCC(C)Nc1nc(-c2c[nH]c3ccccc23)cs1 (stereo not drawn)	13µM*	/	/	22%	16%	13%
COc1ccc(NC(=O)c2ccco2)cc1NC(=O)c1cc(Br)ccc1Cl	-15%	/	/	/	/	/
COc1ccc(-c2coc3cc(OC4OC(CO)C(O)C(O)C4O)ccc3c2=O)cc1 (stereo not drawn)	11µM*	/	/	1.6µM*	1.6µM*	8.2µM*
SMILES	FLuc counter	Luc counter	SMN2 splice enh	Rab9 prom act	NPC1 promoter act	ELG1 genotox
COC(=O)c1ccc(N2C(=O)Cc3cc(OC)c(OC)cc3C2c2ccc(F)cc2)cc1 (stereo not drawn)	0%	/	11%	/	/	/
NNC(=O)c1cccc(COc2ccc3c(c2)CCC3)c1	2.4µM*	-17%	0.4µM*	0.32µM*	0.22µM*	?
CCn1cc2nc(SCC(=O)Nc3ccccc3F)n(Cc3ccc(C)cc3)c(=O)c2n1	-18%	/	/	/	/	/
O=C(CCn1c2c(c3ccccc31)CCCC2)NNC(=O)c1ccccc1C(=O)O	27µM*	/	/	-3%	6%	-1%
Cc1nc2nc(COc3ccccc3)[nH]n2c(=O)c1Cl	19µM*	-10%	16%	7%	7%	2%
Cc1cc(NCCCn2ccnc2)n2ncc(-c3ccc(Cl)cc3)c2n1	0.95µM*	-1%	4%	0.56µM*	0.45µM*	?
CCOC(=O)Nc1ccc2c(CN(C)Cc3ccc(F)cc3)cc(=O)oc2c1	1%	/	/	3%	-1%	8%
CCOc1ccc2oc(C(=O)NCC3CCCO3)c(C)c2c1 (stereo not drawn)	15µM*	/	/	2.8µM*	?	?
Cc1ccc(NC(=O)CC2Nc3ccccc3NC2=O)cc1C (stereo not drawn)	-12%	/	-6%	/	/	/
C/C(=N\NC(=S)Nc1cc(S(=O)(=O)N2CCOCC2)ccc1Cl)c1ccccc1F	27µM*	4%	-82%	-15%	-5%	8%
CCOc1ccc(OCC)c(NC(=O)c2csc3c2CCCC3)c1	1%	/	19%	/	/	/
CCCCC(CC)CNC(=O)CN1C(=O)CSc2ccc(S(=O)(=O)N3CCOCC3)cc21 (stereo not drawn)	2%	/	/	/	/	/
O=C(N/N=C/c1ccc(OC(=O)c2cccs2)cc1)c1ccccn1	1.5µM*	/	/	3.2µM*	2.5µM*	7.3µM*
COc1ccccc1NC(=O)c1ccc2[nH]c(C)c(C)c2c1	12µM*	/	/	2.8µM*	?	?
Cc1ccc(-n2cc3c(=O)n(C)c(=O)n(C)c3c2)cc1C	?	0%	3%	27%	28%	0%
O=C(Nc1ccc(F)cc1)c1csc(Cc2ccccc2)n1	5.4µM*	-2%	1%	?	?	6%
O=C(OCc1cc(=O)n2nc(-c3cccs3)sc2n1)c1ccc(F)cc1	3%	/	/	/	/	/
Brc1ccc(-c2csc(Nc3nc(-c4ccc(Br)cc4)cs3)n2)cc1	?	/	/	2%	8%	-11%
CC1CCc2c(C(=O)Nc3nccs3)csc2C1 (stereo not drawn)	4.8µM*	2%	?	?	?	?
COc1cccc2cc(C(=O)NCc3ccccn3)c(=O)oc12	11µM*	-1%	1%	?	?	?
COc1ccc(NC(=O)CCn2cccn2)cc1OC	3%	/	/	/	/	/
Clc1ccc(SCc2cc(-c3ccccc3)on2)cc1	-4%	3%	6%	4%	2%	?
COc1cc(Cl)c(C)cc1NC(=O)COc1ccc(C)nc1[N+](=O)[O-]	-20%	/	/	4µM*	?	10%
